Consider 82 compounds from PubChem BioAssay AID651821 (The Scripps Research Institute Molecular Screening Center, 2012).

Hit rate of the full screen: of about 370,000 compounds, about 4,700 (1.3%) were called active.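 The calls were made as follows: active = inhibition above the plate cutoff, the mean of all test compounds on that plate plus 3 SD (cut at about 35% in these data); inactive = the rest.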 This excerpt belongs to a sample that is enriched for actives.

The nature of the assay: small molecules binding CAG repeat RNA – biochemical, fluorescence, primary screen (AID 651821).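 Also: 0% = DMSO alone and 100% = 100 µM mitoxantrone as full dye displacement; higher means more dye released from RNA so lower well fluorescence.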 The following applies: r(CAG) RNA repeat, TO-PRO-1 dye displacement fluorescence; at 3 µM; stronger effect = higher value.
Take `c1ccc(CN=C2Nc3ccccc3CS2)nc1`: the inhibition (as a rule, the relative decrease from the control value, in per cent) is -3.75% (inactive).
Under `COc1cc(=O)[nH]c(=O)n1C(=O)Cc1ccccc1` stands 5.86% (inactive); under `Nc1ncnc2c1ncn2[C@@H]1O[C@H](C(=O)N[C@@H](CCc2ccccc2)C(=O)N2CCCN(Cc3cccs3)CC2)[C@@H](O)[C@H]1O`, 1.07% (inactive).
Under `CC[C@@H]1Cc2cc(O)ccc2C2=C1c1ccc(O)cc1C[C@H]2CC` stands 6.76% (inactive); under `O=C(NC(=S)Nc1ccc(S(=O)(=O)Nc2ncccn2)cc1)c1cccc(Br)c1`, 5.78% (inactive).
The result for `CC(Sc1ncnc2c1cnn2-c1ccccc1)C(=O)Nc1ccc(N2CCOCC2)cc1` (configuration not stated) reads 5.83% (inactive).
On to `COc1ccc(Cl)cc1NC(=O)COC(=O)C(CC(C)C)N1C(=O)C2CC=CCC2C1=O` (configuration not stated), for which the inhibition was -0.39% (inactive).
Under `COc1cccc(NC(=O)COC(=O)c2ccc3ccccc3n2)c1` stands 7.26% (inactive).
Under `N#Cc1ccccc1OC[C@@H](O)CN1CCC(C(O)(c2ccccc2)c2ccccc2)CC1` stands 2.31% (inactive); under `CCOc1ccccc1C(=O)N1CCC[C@@H]1C(=O)N1CCC[C@H]1C(=O)NCc1ccccc1`, -1.61% (inactive); under `CCOC(=O)c1c(C)nn(-c2ncccc2NC(=O)CCC(=O)O)c1C`, 3.15% (inactive).
With `Cc1cc(NS(=O)(=O)c2ccc(NC(=S)NC(=O)c3ccc(F)cc3Cl)cc2)no1`, the inhibition was 33.1% (inactive).
With `C=CCN=C1NC(c2cccc(C(F)(F)F)c2)C(C(=O)OC)=C(C)N1C` (configuration not stated), the inhibition is 6.1% (inactive).
The result for `NC(=O)Cc1ccc2sc(-c3ccccc3)nc2c1` reads 1.7% (inactive); that for `CSc1nc(-c2ccccc2)nc(C(Cl)Cl)n1`, -0.59% (inactive).
In the case of `CN(Cc1ccc2nsnc2c1)Cc1nc(Cc2cccc(F)c2)no1`, the inhibition was -4.71% (inactive).
Under `CC(=O)Nc1ccc(-c2csc(NC(=O)Nc3ccccc3)n2)cc1` stands 53.7% (active).
Under `COC(=O)C1=C(C)N(Cc2ccccc2C(F)(F)F)C(=NCc2ccc(C(F)(F)F)cc2)NC1c1ccc(F)cc1` (configuration not stated) stands 1.68% (inactive); under `O=C(NC(=S)N1CCc2ccccc21)c1ccco1`, 0.88% (inactive); under `Cc1ccc(NC(=O)c2cc(C)nn2-c2ccccc2)c(C)c1`, 2.01% (inactive).
With `CC(=O)C1=C(O)C(=O)N(c2ccc(S(N)(=O)=O)cc2)C1c1ccccc1F` (configuration not stated), the inhibition was 2.58% (inactive).
On to `COc1ccc(C(CNC(=O)c2cccc(S(=O)(=O)Nc3ccccc3Cl)c2)N2CCOCC2)cc1` (configuration not stated), for which the inhibition was 46.8% (active).
Turning to `O=C(Nc1ccc2c(c1)CCC2)c1cccc(S(=O)(=O)Nc2ccccc2Cl)c1`, the inhibition was 57.2% (active).
Under `O=S1(=O)c2c(cccc2N2CCSCC2)Oc2ccccc2CN1Cc1cn(Cc2ccc(F)cc2)nn1` stands 8.25% (inactive); under `O=C(NCc1ccccc1)[C@H]1CCCN1C(=O)[C@H]1CCCN1C(=O)N1CCOCC1`, -0.04% (inactive); under `COc1ccc(NS(=O)(=O)c2cc(C(=O)Nc3ccccc3C(=O)O)ccc2C)cc1`, 74.6% (active).
The result for `COC(=O)C1[C@H]2SC(C)(C)C(C(=O)OC)N2C(=O)N1Cc1nc2ccccc2s1` (some centres not stated) reads -2.88% (inactive); that for `Cc1ccc(-n2c(SCC(=O)Nc3cccc4ccccc34)nnc2-c2ccco2)cc1`, 6.64% (inactive).
Turning to `Cc1cc(OC(=O)NCCc2ccc(F)cc2)ccc1F`, the inhibition was 1.32% (inactive).
The result for `O=C(Nc1ccc(S(=O)(=O)Nc2nccs2)cc1)c1cc(=O)[nH]c2ccccc12` reads 25.9% (inactive); that for `COc1cccc2sc(NNC(=O)c3nc4ccccc4s3)nc12`, 62.5% (active); that for `COc1ccc(Cn2cc(COC(=O)N(C)Cc3ccccc3)nn2)cc1`, -0.97% (inactive).
Turning to `C=CCN1C(=O)N(Cc2ccccc2)c2ccccc2S1(=O)=O`, the inhibition was -0.57% (inactive).
Take `O=C(Nc1cccc(F)c1)c1cc(-c2ccco2)nc2ccccc12`: the inhibition is 35% (active).
The result for `O=C(O)c1c(NC(=O)N2CCCC2)sc2c1CCCC2` reads 3.93% (inactive).
The result for `COCCNc1cc(NCCOC)c([N+](=O)[O-])cc1[N+](=O)[O-]` reads 1.02% (inactive).
Under `Cc1ccc([C@@H]2CC(=O)[C@@H]3CN(S(=O)(=O)c4ccc(C)cc4)[C@H](c4ccccc4F)C[C@@H]3N2S(=O)(=O)c2ccc(Cl)cc2)cc1` stands 9.69% (inactive); under `O=C(O)c1ccc(NC(=O)c2ccc(COc3ccc(Cl)cc3)o2)cc1`, 22.1% (inactive); under `Cc1ccc(CSc2nc3[nH]ncc3c(=O)[nH]2)cc1`, -3.55% (inactive).
For `COC(=O)CCCC1=CC2=C(c3ccccc3)C(=O)C(C)(OC(=O)C3CCCC3)C(=O)C2=CN1c1ccc(OC)cc1` (configuration not stated), the inhibition is 6.99% (inactive).
For the compound `COc1ccc(-c2cc3ccc(OCc4nn[nH]n4)cc3oc2=O)cc1`, the inhibition was 44.7% (active).
The result for `COc1ccc(-c2cc(-c3nnc(SCc4ccc([N+](=O)[O-])cc4)n3N)[nH]n2)cc1` reads 9.69% (inactive); that for `COc1cc(C(=S)NC2CCCCC2)ccc1O`, 4.7% (inactive); that for `C=CCCC(=O)Nc1nc(C)c(-c2csc(Nc3ccc(Cl)cc3)n2)s1`, 31.7% (inactive).
Take `O=C(O)c1ccc(NN=CC2=C(N3CCOCC3)/C(=C/c3ccccc3)CC2)cc1`: the inhibition was 48.1% (active).
Under `CCOC(=O)Cn1c2c(n(-c3ccc(F)cc3)c1=O)C=C(c1ccccc1)[C@@H](C)C(C(=O)N(C)C1CCCCC1)=C2` stands 7.36% (inactive); under `C=CCN=C1NC(c2ccccc2)C(C(=O)OC)=C(C)N1Cc1ccc(C(F)(F)F)cc1` (configuration not stated), 8.06% (inactive).
As to `COC(=O)c1ccccc1-n1cc(COC(=O)NCCc2ccccc2)nn1`, the inhibition was 1.18% (inactive).
The result for `O=C(CCN1CCCCC1)N=Nc1c(O)[nH]c2ccccc12` reads 4.74% (inactive); that for `COc1cccc(/C=C2\CC3(OC(C)=O)CCCN2C3)c1` (configuration not stated), 0.45% (inactive).
`Cc1ccc(-n2c(SCC(=O)Nc3ccc(S(=O)(=O)Nc4nccs4)cc3)nnc2-c2ccncc2)cc1`: the inhibition was 67.7% (active).
`CCOc1ccc(-n2c(SCC(=O)Nc3cc(C)c(NC(=O)c4ccccc4)cc3OC)nnc2-c2cccc(Cl)c2)cc1`: the inhibition is 12.6% (inactive).
Under `COc1cc(/C=C2/C(=O)NN(c3cccc(Cl)c3)C2=O)cc(Br)c1O` stands 64% (active); under `COC(=O)c1c(NC(=O)CSc2nncs2)sc2c1CCCCC2`, 0.27% (inactive); under `COc1cc(OC)c(C(=O)NNC(=O)c2ccc(NS(=O)(=O)c3cccs3)cc2)cc1OC`, 8.73% (inactive).
As for `CCN(CCCNC(=O)C1CCN(S(=O)(=O)c2cnc[nH]2)CC1)c1ccccc1`, the inhibition is 1.6% (inactive).
On to `COC(=O)c1cccc(Cn2ccc3ccc(-c4ccc5ccn(C(=O)c6ccccc6C)c5c4)cc32)c1`, for which the inhibition is 10.1% (inactive).
Under `Cc1ccc(S(=O)(=O)N2[C@@H](c3cccc4ccccc34)C(C(=O)O)=C[C@H]2C(C)(C)C)cc1` stands 50.6% (active).
The result for `Nc1[nH]c(/C=C2/CCCCC2n2[nH]c(=O)n(-c3ccccc3)c2=O)c(Cc2ccccc2)[n+]1Cc1ccccc1` (configuration not stated) reads 8.51% (inactive); that for `O=C(CCCOc1ccccc1)Nc1cccc(C(=O)O)c1`, 6.14% (inactive).
Under `Cc1c(C(=O)Nc2cccc(Cl)c2)cn2c(nc3ccccc32)c1C#N` stands 0.68% (inactive).
Consider `COC(=O)[C@]12C[C@H](CC(=O)NCc3cccs3)C(=O)N(CCc3ccc(OC)c(OC)c3)C1=C[C@H](C(C)C)O[C@@H]2C1CC1`, for which the inhibition is 3.01% (inactive).
Take `Cc1cccc(C)c1NC(=O)C(c1cccc2ccccc12)n1c(=O)c(-c2ccco2)nc2ccccc21` (configuration not stated): the inhibition is 43.8% (active).
Under `COc1cc(C2C(C(=O)c3ccco3)=C(O)C(=O)N2c2cc(C)on2)ccc1OCc1ccccc1` (configuration not stated) stands 10.3% (inactive); under `Cc1ccc(NC(=O)N2c3ccccc3SC2c2ccco2)c(C)c1` (configuration not stated), 5.91% (inactive).
`C[C@H]1CCC/C=C/C(=O)c2c(O)cc(O)cc2CC(=O)O1`: the inhibition was 6.03% (inactive).
For the compound `CN1C[C@]2(C=C3CCCCC3n3c(=O)n(-c4ccccc4)c(=O)n32)N=C1NC(=O)c1ccccc1` (some centres not stated), the inhibition is 8.01% (inactive).
The result for `CCn1c(SCC(=O)Nc2ccc(S(=O)(=O)Nc3onc(C)c3C)cc2)nnc1-c1ccccc1` reads 35.5% (active); that for `Cc1ccc(/C=C/C(=O)Nc2ccc([N+](=O)[O-])c(NC(=O)/C=C/c3ccc(C)o3)c2)o1`, 51% (active).
Under `COc1ccc(-c2cc(=O)oc3cc(OCC(=O)N(C)C4CCS(=O)(=O)C4)ccc23)cc1` (configuration not stated) stands -1.96% (inactive).
Take `CC(=O)c1c(C)[nH]c(C(=O)OCC(=O)Nc2sc3c(c2C#N)CCCC3)c1C`: the inhibition was 19.6% (inactive).
The result for `Cc1c(NC(=O)c2cc(-c3ccc(Cl)s3)nc3ccccc23)c(=O)n(-c2ccccc2)n1C` reads 7.65% (inactive).
`CCN(CC(=O)Nc1ccccc1C(F)(F)F)C(=O)C1CCN(C(=O)Nc2ccccc2)CC1`: the inhibition was -1.69% (inactive).
For `CCCc1cc(=O)[nH]c(SCC(=O)Nc2ccc(S(=O)(=O)N3CCCC3)cc2)n1`, the inhibition was 15.7% (inactive).
The result for `O=C(CSc1nnc(-c2ccccc2)n1Cc1ccco1)Nc1ccccc1-c1ccccc1` reads 5.56% (inactive); that for `CC1CCN(c2ccc(C(=O)O)cc2NS(=O)(=O)c2ccc(Br)s2)CC1`, 33% (inactive); that for `COc1cc(C(=O)Nn2c(O)c(C3=c4ccccc4=NC3=O)sc2=S)ccc1O`, 50.1% (active).
The result for `C=CCOC/C=C/C#CCN(CC=C)Cc1ccc(OC)cc1OC` reads -2.46% (inactive); that for `Cc1ccc(NC(=O)Nc2cc(C)nn2-c2ccccc2)cc1`, 0.22% (inactive).
Turning to `COCCNC(=O)c1ccc2nc(Cc3ccc(OC)c(OC)c3)oc2c1`, the inhibition was -4.89% (inactive).
On to `CCCCNC(=O)C[C@H]1C(=O)N(Cc2ccc(OC)cc2)C2=CCCC[C@@]21C(=O)OCC`, for which the inhibition was -0.31% (inactive).
The result for `COc1cc(/C=C/C(=O)OCC(=O)Nc2cccc(Oc3ccccc3)c2)ccc1O` reads 15.1% (inactive).
